Data on 37 molecules can be found in PubChem BioAssay (NCI).

Several values for one entry are separate records, joined by “and”; a condition that tells them apart may be missing. Equal entries are not always repeated. About 83,000 compounds went through this panel and 20% of them were active in at least one assay; those are over-represented in the sample as a whole.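 48-hour exposure, single concentration, 96-well plates; percent growth endpoint where 0 means no net growth. Active: below 10.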 Activity calls are given as the source filed them.

The first assay deals with A549/ATCC NSCLC. The assay can be described thus: NCI-60 one-dose screen, 48 h (100 = growth as untreated, 0 = no growth, -100 = all killed). Conditions: 1 µM. How it is done: Growth inhibition of the A549/ATCC human Non-Small Cell Lung tumor cell line is measured as a screen for anti-cancer activity. Cells are grown in 96 well plates and exposed to the test compound for 48 hours. Compounds are tested at a single concentration, which is 10^-5 M for most compounds. The reported endpoint is percent growth (GI% or GIPRCNT), where numbers from 0 - 100% represent growth inhibition, and numbers from -100% - 0 represent cell death. For example, a value of 40 represents 60% growth inhibition. A value of 0 means no net growth occurred over the course of the experiment. A value of -40 indicates 40% of cells at the beginning of the experiment died by the end of the experiment. A value of -100 means all cells are dead at the end of the experiment.
NCI-60 Human Tumor Cell Lines Screen was performed using the standard one-dose NCI protocol, which is described in more detail at https://dtp.cancer.gov/discovery_development/nci-60/default.htm.
Compounds with GIPRCNT values below 10 were considered active. Activity score was based on GIPRCNT using the following formula: […]
Score is 0 for GIPRCNT values of 100 or above, 50 for GIPRCNT values of 0, and 100 for GIPRCNT values of -100.
Turning to `CNC(=O)c1cc(Oc2ccc(CC(=O)Nc3cc(C(C)(C)C)nn3C)cc2)ccn1`, the growth is 71.2% (inactive).

Still in this assay, the particulars now being: 10 µM.
For the molecule `CNC(=O)c1cc(Oc2ccc(CC(=O)Nc3cc(C(C)(C)C)nn3C)cc2)ccn1`, the growth is 67.2% (inactive).
On to `CC#C[C@]1(O)CC[C@H]2[C@@H]3CCC4=CC(=O)CCC4=C3[C@@H](c3ccc4c(c3)OCO4)C[C@@]21C`, for which the growth is 66.7% (inactive).

Still in this assay, the particulars now being: 10 µM unless noted.
As to `CN(C)c1ccc(C(=C2C=CC(=[N+](C)C)C=C2)c2ccccc2Cl)cc1`, the growth is -55.9% (active) and -34.5% (active).
`O=[N+]([O-])c1ccc(N/N=C\c2cc(Br)ccc2O)nc1`: the growth was 21.4% (inactive).
`ClC/C=C/CSc1ncnc2nc[nH]c12`: the growth is 101% (inactive) and 104% (inactive).
Turning to `CC(=O)Nc1cc(S(=O)(=O)O)cc2cc(S(=O)(=O)O)c(N=Nc3ccccc3)c(O)c12`, the growth is 108% (inactive) and 97% (inactive).
With `CCC(C)C1(C2CCCC2)NC(=O)NC1=O` (stereo not given), the growth is 100% (inactive) and 106% (inactive).
With `Oc1ccccc1/C=N\NC(=S)N/N=C/c1ccccc1O`, the growth was 32.4% (inactive).
The same measure, in the same setting: the figure for `Cc1nnc(NC/C=C/c2ccccc2)s1` is 101% (inactive); for `CN1CCN(C2CCN(C(=O)Nc3cc(Oc4ccc(NC(=O)C5(C(=O)Nc6ccc(F)cc6)CC5)c(F)c4)ccn3)CC2)CC1` it is -13.9% (active) and 90.3% (inactive); for `O=C(O)CSCc1nc2ccccc2[nH]1` it is 110% (inactive).
Consider `CC(C)N=c1cc2n(-c3ccc(Cl)cc3)c3ccccc3nc-2cc1Nc1ccc(Cl)cc1`, for which the growth is 20.2% (inactive) and 43.3% (inactive) and 16.1% (inactive).
The same measure, in the same setting: to `CC(=O)c1ccc2c(c1)N(CCCN1CCN(CCO)CC1)c1ccccc1S2` belongs 45.5% (inactive); to `Clc1ccc(SSc2ccc(Cl)cc2)cc1`, 95.9% (inactive) and 46.9% (inactive); to `Cc1ccc(NCSc2ccc(Cl)cc2)cc1`, 62% (inactive) and 63.7% (inactive).
Take `COc1c(/C(C)=N/N=c2sc(C(C)=O)nn2-c2ccc(Cl)cc2)c(Oc2ccccc2)c(OC)c2occc12`: the growth is 108% (inactive) and 102% (inactive).
The same measure, in the same setting: the figure for `CC(C(=O)O)n1cc(C#N)c(=O)[nH]c1=O` (stereo not given) is 103% (inactive) and 108% (inactive); for `CCN(CC)CCOc1ccc2c(c1)C(=O)c1cc(OCCN(CC)CC)ccc1-2` it is 55.8% (inactive) and 50.6% (inactive); for `N#C/C(=C1C=C/C(=N/O)C(Br)=C/1)c1ccccc1` it is 27.6% (inactive).
Consider `O=C(Nc1ccc(Br)cc1)c1cc(Br)ccc1O`, for which the growth is 14.8% (inactive) and 14.7% (inactive).
As for `Oc1ccc(/C=C/c2ccccc2)cc1`, the growth was 76.1% (inactive) and 59.9% (inactive).
In the case of `Cc1cc(O)c2c(c1)C(=O)c1cc(O)cc(O)c1C2=O`, the growth was 77.5% (inactive) and 81.1% (inactive).
Consider `CC1=C(/C=C/C(C)=C/C=C/C(C)=C/C(=O)O)C(C)(C)CCC1`, for which the growth is 73.4% (inactive) and 88.2% (inactive) and 80.3% (inactive).
Same read-out and setting: the figure for `Cn1cc(-c2cc3c(Nc4ccc(CC(=O)Nc5cc(C(C)(C)C)on5)cc4)ncnc3[nH]2)cn1` is 4.17% (active) and 8.31% (active); for `NCCSC(C[N+](=O)[O-])c1ccccc1Cl` (stereo not given) it is -26.9% (active); for `CC(CN=Cc1ccccc1O)N=Cc1ccccc1O` (stereo not given) it is 107% (inactive) and 117% (inactive).
In the case of `C1CCCCNCCC1`, the growth was 105% (inactive).
With `COc1cc(/C=N/Nc2nc3c([nH]2)c(=O)n(C)c(=O)n3C)ccc1O`, the growth was 105% (inactive) and 97.8% (inactive).
Consider `CN(C)c1ccc(C(Cc2ccc3ccccc3n2)Cc2ccc3ccccc3n2)cc1`, for which the growth was 45% (inactive) and 91.1% (inactive).
As to `O=C(Nc1ccc([N+](=O)[O-])cc1Cl)c1cc(Cl)ccc1O`, the growth is 2.95% (active) and 18.5% (inactive).
Take `COc1ccc2ccccc2c1/C=N/N1CCCCC1`: the growth is 95.7% (inactive).
Consider `S=C(S)N1CCCC1`, for which the growth is 70.6% (inactive) and 58.4% (inactive).
For the molecule `NC(=O)NO`, the growth was 94.8% (inactive) and 53.4% (inactive).
Same read-out and setting: the figure for `O=C(O)c1cc(C(=O)O)cc([N+](=O)[O-])c1` is 106% (inactive).
Regarding `N=C1N=C(N)CS1`, the growth was 96.6% (inactive).
On the same count and under the same terms, to `Nc1n[nH]c(=S)n1-c1ccc(Cl)cc1` belongs 100% (inactive).
Consider `O=S1(=O)CC(Br)C(Br)C1` (stereo not given), for which the growth was 95.4% (inactive) and 95% (inactive).

Staying with this assay, now noted: 30 µM.
As for `CNC(=O)c1cc(Oc2ccc(CC(=O)Nc3cc(C(C)(C)C)nn3C)cc2)ccn1`, the growth was 80.8% (inactive).

Staying with this assay, now noted: 100 µM.
Regarding `CC#C[C@]1(O)CC[C@H]2[C@@H]3CCC4=CC(=O)CCC4=C3[C@@H](c3ccc4c(c3)OCO4)C[C@@]21C`, the growth was -19.7% (active).
